DT40 TDP1 CPT – DT40-hTDP1 cell growth loss with CPT. chicken DT40 Tdp1-/-;hTDP1 cells + 20 nM CPT, ATP luminescence, 48 h. Potency, µM (top dose mostly 46.2 µM), most hits filed as inhibitors. 420,000 tested, 12% active. AID 686979; also: nearly all actives have a fitted effect of over 55% in size
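Cell growth measured by CellTiter-Glo luminescence after a minimum 48 h, 37 C compound exposure with 20 nM CPT in Tdp1-knockout DT40 cells stably expressing hTDP1, seeded 400/well; qHTS titration format.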
TGFb inhibitor – TGF-b pathway inhibition. HepG2 CAGA-GFP TGF-b/SMAD3 reporter, GFP fluorescence, 18 h; TGF-beta stimulated, 500 pg/mL final. Potency, µM (series often up to 46.1 µM), hits mostly inhibitors. 410,000 tested, 1.2% active. AID 588855; also: nearly all actives have a fitted effect of over 65% in size
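HEPG2 CAGA-GFP reporter cells (1000/well, DMEM with 1% FBS) received compounds, then recombinant TGF-beta at 500 pg/mL final for 18 hours at 37 degrees C. Per-cell GFP summed per well was normalised to unstimulated and stimulated DMSO controls before curve fitting.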
ATXN viability – reduces viability in counter-screen for ATXN expression inhibitors; AID 651635; 400,000 tested, 0.49% active; S2 cells (HEK-293 line with an ATXN2-luciferase reporter) viability, CellTiter-Fluor protease fluorescence, 24 h; Potency, µM (highest dose often 56.7 µM), usual class: cytotoxic; also: nearly all actives have a fitted effect of over 40% in size
DT40 TDP1 no CPT – qHTS for Inhibitors of human tyrosyl-DNA phosphodiesterase 1 (TDP1): qHTS in cells in absence of CPT | 420,000 tested, 15% active | AID 686978, 2013 | DT40 Tdp1-/- hTDP1 cells, no CPT, ATP luminescence, 48 h | Potency, µM (series often up to 46.2 µM), usual class: inhibitors; also: nearly all actives have a fitted effect of over 55% in size
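Growth kinetics read by CellTiter-Glo luminescence after ≥48 hr at 37 °C. Cells: DT40 Tdp1-/- stably carrying human TDP1, 400 per well, compound exposure in the absence of CPT (DMSO vehicle).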
HepG2 tox – kills HepG2 cells in TGF-b inhibitor counter-screen; HepG2 CAGA-GFP viability, ATP luminescence, 18 h; 410,000 tested, 0.76% active; Potency, µM (top dose mostly 46.1 µM), usual class: cytotoxic
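CellTiter-Glo luminescence gave cytotoxicity after 18 hours at 37 degrees C. The cells were HepG2 CAGA-GFP in 1% FBS DMEM, stimulated with 500 pg/mL TGF-beta after compound addition. %Activity was normalised to no-cell wells (complete cell-killing) and DMSO (no toxicity), and curves were fitted and classified.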
ATXN2 expr inh – ATXN2 expression inhibition. HEK-293 ATXN2-luciferase reporter, luminescence, 24 h. 360,000 tested, 0.72% active. Potency, µM (highest dose often 57 µM), actives largely listed as inhibitors; also: nearly all actives have a fitted effect of over 55% in size
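qHTS (up to 57 uM final) was run with 24 h compound exposure of reporter cells at 37 °C. Each well was multiplexed: SteadyGlo luminescence measured ATXN2-luciferase expression after a fluorogenic Gly-Phe-AFC viability readout (25 uM final).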
Each line names hits and unclear results; the compound was inactive in the other large screens. An excerpt weighted towards active compounds, which were near 17% of everything screened. Calls follow the shape of the dose curve; as a rule, active = well fitted curve in the direction sought with a large enough effect; inconclusive = small, poorly fitted or top-dose-only effect, or another doubt; inactive = no such curve, though single readings can be large; an effect the other way counts as inactive or inconclusive.

COc1ccc(NS(=O)(=O)c2ccc(N3CCOCC3)c(N)c2)cc1	DT40 TDP1 CPT 2.6µM, DT40 TDP1 no CPT 1.2µM, ATXN2 expr inh inconclusive
Cc1cc(F)ccc1-c1cc(C(=O)NCc2cccc(C(F)(F)F)c2)[nH]n1	DT40 TDP1 CPT inconclusive, TGFb inhibitor inconclusive, DT40 TDP1 no CPT inconclusive
Cc1c(C(=O)N2CCCCCC2)c(S(=O)(=O)N(Cc2ccccc2)C(C)(C)C)c(C)n1C	DT40 TDP1 CPT inconclusive, ATXN viability inconclusive, DT40 TDP1 no CPT 21µM
CC(C)C1C(=O)N(Cc2cn(CC3CCCCC3)nn2)CCS(=O)(=O)N1Cc1ccc(-c2ccncc2)cc1 (stereo unspecified)	DT40 TDP1 no CPT inconclusive
Cc1ccc(OCC(=O)Nc2ccccc2N2CCOCC2)c(C)c1	DT40 TDP1 CPT 18µM, DT40 TDP1 no CPT inconclusive
O=C(NCc1ccc(Cl)c(Cl)c1)C1CCCC1	none (no result: ATXN viability)
CCOc1ccc(Cl)cc1-c1cc(C(=O)NCc2cccc(C(F)(F)F)c2)[nH]n1	DT40 TDP1 CPT 10µM, TGFb inhibitor inconclusive, DT40 TDP1 no CPT 13µM
O=C(NCCC1=CCCCC1)C1CCCN(S(=O)(=O)c2ccc(F)cc2)C1 (stereo unspecified)	DT40 TDP1 CPT 12µM, DT40 TDP1 no CPT 21µM
Cc1ccc(C(O)c2ncc(-c3ccc(Cl)cc3)[nH]2)c(C)c1 (stereo unspecified)	DT40 TDP1 CPT inconclusive, DT40 TDP1 no CPT 16.4µM
CCCCN(CC)CCCNC(=O)c1cc2c(=O)n(CC)c3ccccc3c2s1	DT40 TDP1 CPT inconclusive, TGFb inhibitor 13µM, ATXN viability inconclusive, DT40 TDP1 no CPT inconclusive, ATXN2 expr inh inconclusive
CCc1cccc(NS(=O)(=O)c2csc(C(N)=O)c2)c1	DT40 TDP1 no CPT 14.6µM
COc1ccc(NC(=O)CN2CCCN(Cc3ccc(Cl)cc3)S2(=O)=O)cc1Cl	DT40 TDP1 CPT 11.6µM, TGFb inhibitor inconclusive, ATXN viability inconclusive, DT40 TDP1 no CPT 10.3µM
COc1ccc2c(=O)cc(CO)oc2c1	DT40 TDP1 CPT inconclusive
C=CC[C@@H](CC(=O)NCCO)C(=O)N[C@@H](COC(=O)[C@@H](CC=C)Cc1ccc(F)cc1)Cc1ccccc1	DT40 TDP1 CPT 18µM, DT40 TDP1 no CPT inconclusive
Cc1ccc(N2C(=O)/C(=C/c3cccnc3)SC2=S)cc1	none
CCNC(=S)NNC(=O)c1cc(-c2cccc(OC)c2)nc2ccccc12	DT40 TDP1 CPT inconclusive, DT40 TDP1 no CPT 16µM
O=c1c2sc3ccccc3c2n(Cc2cccc(Cl)c2)c(=O)n1Cc1ccccc1	DT40 TDP1 CPT 13µM, DT40 TDP1 no CPT inconclusive
COc1ccccc1NC(=O)CN1CCN(c2ccc(Cl)cc2)CC1	DT40 TDP1 CPT 21µM, TGFb inhibitor inconclusive, DT40 TDP1 no CPT 16µM
CSC1=C(C#N)C(c2ccccc2)C(C(C)=O)=C(C)N1 (stereo unspecified)	TGFb inhibitor inconclusive (no result: ATXN2 expr inh)
O=C(Nc1nc2c(Cl)cccc2s1)c1ccc([N+](=O)[O-])o1	DT40 TDP1 CPT 21µM, ATXN viability inconclusive, DT40 TDP1 no CPT 16µM, ATXN2 expr inh inconclusive
CC(Oc1ccccc1C(N)=O)C(=O)Nc1ccc(S(=O)(=O)N2CCCC2)cc1 (stereo unspecified)	DT40 TDP1 CPT inconclusive
CC1(c2nnnn2Cc2ccccc2)CCC(=O)N1c1ccc(N2CCOCC2)cc1 (stereo unspecified)	none (no result: TGFb inhibitor, HepG2 tox)
CCCN1C(=O)/C(=C/c2cc(C)n(C)c2C)SC1=Nc1ccc(OC)cc1	DT40 TDP1 CPT 13µM, DT40 TDP1 no CPT 9.2µM
O=C(c1ccccc1Cc1ccccc1)N1CCN(S(=O)(=O)c2ccccc2Br)CC1	DT40 TDP1 CPT inconclusive, DT40 TDP1 no CPT inconclusive
COc1ccc(C)cc1NC(=O)C1CCN(S(C)(=O)=O)CC1	none
C=C(C)CNC(=S)N/N=C/C1=CCC2CC1C2(C)C (stereo unspecified)	DT40 TDP1 CPT 7.3µM, TGFb inhibitor inconclusive, DT40 TDP1 no CPT 7.3µM
CCOc1ccc(NC(=S)N(CCCN2CCOCC2)Cc2cn(C)c3ccccc23)cc1	DT40 TDP1 CPT inconclusive, DT40 TDP1 no CPT 15µM
O=C1CC2(CCCCC2)CC(=O)N1CCc1ccccc1	none
O=C(NCCCN1CCCCC1)c1ccc2c(c1)NC(=O)c1ccccc1S2	ATXN viability inconclusive, DT40 TDP1 no CPT inconclusive (no result: ATXN2 expr inh)
CC1CCC(NC(=O)c2ccc(CS(=O)(=O)c3cccc(C(F)(F)F)c3)o2)CC1 (stereo unspecified)	DT40 TDP1 CPT inconclusive, TGFb inhibitor inconclusive, DT40 TDP1 no CPT inconclusive
Cc1ccc(Cl)cc1-c1cc(C(=O)NCc2cc(C(F)(F)F)cc(C(F)(F)F)c2)[nH]n1	DT40 TDP1 CPT inconclusive, TGFb inhibitor 11µM, ATXN viability inconclusive, DT40 TDP1 no CPT 21µM, ATXN2 expr inh inconclusive
C#CCN(CC=C)C(=O)C1CCC(=O)N(CCCc2ccccc2)C1 (stereo unspecified)	none
CC(OC(=O)CCNS(=O)(=O)c1ccc(Cl)cc1)C(=O)N(C)Cc1ccccc1 (stereo unspecified)	DT40 TDP1 CPT inconclusive, ATXN viability inconclusive, DT40 TDP1 no CPT inconclusive (no result: ATXN2 expr inh)
O=C(Nc1ccc(C(=O)O)cc1)Nc1cccc2ccccc12	none
Cc1ccc(NC(=O)CN(c2ccc(Cl)cc2)S(=O)(=O)c2cc([N+](=O)[O-])ccc2Cl)c(C)c1	DT40 TDP1 CPT inconclusive, DT40 TDP1 no CPT 15µM, ATXN2 expr inh inconclusive
CNC(=O)COC(=O)Cc1ccc(Cl)cc1	none
CCC[C@H](NC(=O)C(C#N)=Cc1cccc(Br)n1)c1ccccc1	ATXN2 expr inh 11µM (no result: DT40 TDP1 CPT, TGFb inhibitor, ATXN viability, DT40 TDP1 no CPT, HepG2 tox)
c1cncc(CNc2ccnc(-c3cccnc3)n2)c1	DT40 TDP1 CPT inconclusive (no result: TGFb inhibitor, ATXN viability, HepG2 tox, ATXN2 expr inh)
Cc1ccc(OCC(=O)Nc2ccc(-c3nc4ccc(C)cc4o3)cc2)cc1	DT40 TDP1 CPT 16µM, DT40 TDP1 no CPT 18µM
Cc1ccccc1-c1cnc(C(O)c2c(C)ccc3ccccc23)[nH]1 (stereo unspecified)	DT40 TDP1 CPT inconclusive, DT40 TDP1 no CPT inconclusive
CCOC(=O)C1CCCN(C(=O)c2cc3nc(-c4cccc(OC)c4)cc(C(F)(F)F)n3n2)C1 (stereo unspecified)	DT40 TDP1 CPT inconclusive, DT40 TDP1 no CPT inconclusive
Cn1c(N)c(C(=O)CSc2nn(-c3ccc(F)cc3)c(=S)s2)c(=O)n(C)c1=O	DT40 TDP1 CPT 20.6µM, DT40 TDP1 no CPT 23.1µM, ATXN2 expr inh inconclusive
CNCc1ccccc1Sc1cccc2ccccc12	DT40 TDP1 CPT 23.1µM, TGFb inhibitor inconclusive, DT40 TDP1 no CPT 23.1µM
CC[C@H](C)[C@H]1CNC(=O)C(=O)N1CC1CCN(CCc2ccccc2)CC1	none
COc1ccc(CN2CCN(C(=O)c3ccc(S(=O)(=O)N4CCCCCC4)cc3)CC2)cc1	DT40 TDP1 CPT inconclusive, DT40 TDP1 no CPT 15µM
CC1(C)Cc2c(cnn2-c2ccc(F)cc2)C(NC(=O)CN2CCCC2=O)C1 (stereo unspecified)	none

Assay outcomes: PubChem, National Center for Advancing Translational Sciences (NCATS)
